# Laboratory results from the supplement of paper PMC11001985.
# Unmarked numbers belong to inactive results.
# Compound: C#CCNC(=O)CCSSCCC(=O)NCCc1ccc(C=O)c(C=O)c1
# Test: lysine labeling ratio R10:1 (500 µM / 50 µM probe), SILAC-ABPP in living cells; higher = lower intrinsic lysine reactivity toward the probe, active = 2 or less
# Settings: HeLa; probe concentrations 500 vs 50 µM
# In short: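 An alkyne-tagged lysine probe with a disulfide linker labelled living HeLa cells in PBS at room temperature at either 50 µM or 500 µM, using SILAC light and heavy cells in forward and reverse label swaps. Lysates were mixed, clicked to biotin-azide, trypsin-digested, enriched on neutravidin, DTT-released, alkylated and measured by LC-MS/MS on a TIMS-TOF Pro. Each lysine's R is the filtered median high-probe/low-probe MS1 peptide ratio, combined as the median over forward and reverse replicates, with 20 as the upper limit.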
# Chain of UniProt Q07954 (Q07954 whole entry): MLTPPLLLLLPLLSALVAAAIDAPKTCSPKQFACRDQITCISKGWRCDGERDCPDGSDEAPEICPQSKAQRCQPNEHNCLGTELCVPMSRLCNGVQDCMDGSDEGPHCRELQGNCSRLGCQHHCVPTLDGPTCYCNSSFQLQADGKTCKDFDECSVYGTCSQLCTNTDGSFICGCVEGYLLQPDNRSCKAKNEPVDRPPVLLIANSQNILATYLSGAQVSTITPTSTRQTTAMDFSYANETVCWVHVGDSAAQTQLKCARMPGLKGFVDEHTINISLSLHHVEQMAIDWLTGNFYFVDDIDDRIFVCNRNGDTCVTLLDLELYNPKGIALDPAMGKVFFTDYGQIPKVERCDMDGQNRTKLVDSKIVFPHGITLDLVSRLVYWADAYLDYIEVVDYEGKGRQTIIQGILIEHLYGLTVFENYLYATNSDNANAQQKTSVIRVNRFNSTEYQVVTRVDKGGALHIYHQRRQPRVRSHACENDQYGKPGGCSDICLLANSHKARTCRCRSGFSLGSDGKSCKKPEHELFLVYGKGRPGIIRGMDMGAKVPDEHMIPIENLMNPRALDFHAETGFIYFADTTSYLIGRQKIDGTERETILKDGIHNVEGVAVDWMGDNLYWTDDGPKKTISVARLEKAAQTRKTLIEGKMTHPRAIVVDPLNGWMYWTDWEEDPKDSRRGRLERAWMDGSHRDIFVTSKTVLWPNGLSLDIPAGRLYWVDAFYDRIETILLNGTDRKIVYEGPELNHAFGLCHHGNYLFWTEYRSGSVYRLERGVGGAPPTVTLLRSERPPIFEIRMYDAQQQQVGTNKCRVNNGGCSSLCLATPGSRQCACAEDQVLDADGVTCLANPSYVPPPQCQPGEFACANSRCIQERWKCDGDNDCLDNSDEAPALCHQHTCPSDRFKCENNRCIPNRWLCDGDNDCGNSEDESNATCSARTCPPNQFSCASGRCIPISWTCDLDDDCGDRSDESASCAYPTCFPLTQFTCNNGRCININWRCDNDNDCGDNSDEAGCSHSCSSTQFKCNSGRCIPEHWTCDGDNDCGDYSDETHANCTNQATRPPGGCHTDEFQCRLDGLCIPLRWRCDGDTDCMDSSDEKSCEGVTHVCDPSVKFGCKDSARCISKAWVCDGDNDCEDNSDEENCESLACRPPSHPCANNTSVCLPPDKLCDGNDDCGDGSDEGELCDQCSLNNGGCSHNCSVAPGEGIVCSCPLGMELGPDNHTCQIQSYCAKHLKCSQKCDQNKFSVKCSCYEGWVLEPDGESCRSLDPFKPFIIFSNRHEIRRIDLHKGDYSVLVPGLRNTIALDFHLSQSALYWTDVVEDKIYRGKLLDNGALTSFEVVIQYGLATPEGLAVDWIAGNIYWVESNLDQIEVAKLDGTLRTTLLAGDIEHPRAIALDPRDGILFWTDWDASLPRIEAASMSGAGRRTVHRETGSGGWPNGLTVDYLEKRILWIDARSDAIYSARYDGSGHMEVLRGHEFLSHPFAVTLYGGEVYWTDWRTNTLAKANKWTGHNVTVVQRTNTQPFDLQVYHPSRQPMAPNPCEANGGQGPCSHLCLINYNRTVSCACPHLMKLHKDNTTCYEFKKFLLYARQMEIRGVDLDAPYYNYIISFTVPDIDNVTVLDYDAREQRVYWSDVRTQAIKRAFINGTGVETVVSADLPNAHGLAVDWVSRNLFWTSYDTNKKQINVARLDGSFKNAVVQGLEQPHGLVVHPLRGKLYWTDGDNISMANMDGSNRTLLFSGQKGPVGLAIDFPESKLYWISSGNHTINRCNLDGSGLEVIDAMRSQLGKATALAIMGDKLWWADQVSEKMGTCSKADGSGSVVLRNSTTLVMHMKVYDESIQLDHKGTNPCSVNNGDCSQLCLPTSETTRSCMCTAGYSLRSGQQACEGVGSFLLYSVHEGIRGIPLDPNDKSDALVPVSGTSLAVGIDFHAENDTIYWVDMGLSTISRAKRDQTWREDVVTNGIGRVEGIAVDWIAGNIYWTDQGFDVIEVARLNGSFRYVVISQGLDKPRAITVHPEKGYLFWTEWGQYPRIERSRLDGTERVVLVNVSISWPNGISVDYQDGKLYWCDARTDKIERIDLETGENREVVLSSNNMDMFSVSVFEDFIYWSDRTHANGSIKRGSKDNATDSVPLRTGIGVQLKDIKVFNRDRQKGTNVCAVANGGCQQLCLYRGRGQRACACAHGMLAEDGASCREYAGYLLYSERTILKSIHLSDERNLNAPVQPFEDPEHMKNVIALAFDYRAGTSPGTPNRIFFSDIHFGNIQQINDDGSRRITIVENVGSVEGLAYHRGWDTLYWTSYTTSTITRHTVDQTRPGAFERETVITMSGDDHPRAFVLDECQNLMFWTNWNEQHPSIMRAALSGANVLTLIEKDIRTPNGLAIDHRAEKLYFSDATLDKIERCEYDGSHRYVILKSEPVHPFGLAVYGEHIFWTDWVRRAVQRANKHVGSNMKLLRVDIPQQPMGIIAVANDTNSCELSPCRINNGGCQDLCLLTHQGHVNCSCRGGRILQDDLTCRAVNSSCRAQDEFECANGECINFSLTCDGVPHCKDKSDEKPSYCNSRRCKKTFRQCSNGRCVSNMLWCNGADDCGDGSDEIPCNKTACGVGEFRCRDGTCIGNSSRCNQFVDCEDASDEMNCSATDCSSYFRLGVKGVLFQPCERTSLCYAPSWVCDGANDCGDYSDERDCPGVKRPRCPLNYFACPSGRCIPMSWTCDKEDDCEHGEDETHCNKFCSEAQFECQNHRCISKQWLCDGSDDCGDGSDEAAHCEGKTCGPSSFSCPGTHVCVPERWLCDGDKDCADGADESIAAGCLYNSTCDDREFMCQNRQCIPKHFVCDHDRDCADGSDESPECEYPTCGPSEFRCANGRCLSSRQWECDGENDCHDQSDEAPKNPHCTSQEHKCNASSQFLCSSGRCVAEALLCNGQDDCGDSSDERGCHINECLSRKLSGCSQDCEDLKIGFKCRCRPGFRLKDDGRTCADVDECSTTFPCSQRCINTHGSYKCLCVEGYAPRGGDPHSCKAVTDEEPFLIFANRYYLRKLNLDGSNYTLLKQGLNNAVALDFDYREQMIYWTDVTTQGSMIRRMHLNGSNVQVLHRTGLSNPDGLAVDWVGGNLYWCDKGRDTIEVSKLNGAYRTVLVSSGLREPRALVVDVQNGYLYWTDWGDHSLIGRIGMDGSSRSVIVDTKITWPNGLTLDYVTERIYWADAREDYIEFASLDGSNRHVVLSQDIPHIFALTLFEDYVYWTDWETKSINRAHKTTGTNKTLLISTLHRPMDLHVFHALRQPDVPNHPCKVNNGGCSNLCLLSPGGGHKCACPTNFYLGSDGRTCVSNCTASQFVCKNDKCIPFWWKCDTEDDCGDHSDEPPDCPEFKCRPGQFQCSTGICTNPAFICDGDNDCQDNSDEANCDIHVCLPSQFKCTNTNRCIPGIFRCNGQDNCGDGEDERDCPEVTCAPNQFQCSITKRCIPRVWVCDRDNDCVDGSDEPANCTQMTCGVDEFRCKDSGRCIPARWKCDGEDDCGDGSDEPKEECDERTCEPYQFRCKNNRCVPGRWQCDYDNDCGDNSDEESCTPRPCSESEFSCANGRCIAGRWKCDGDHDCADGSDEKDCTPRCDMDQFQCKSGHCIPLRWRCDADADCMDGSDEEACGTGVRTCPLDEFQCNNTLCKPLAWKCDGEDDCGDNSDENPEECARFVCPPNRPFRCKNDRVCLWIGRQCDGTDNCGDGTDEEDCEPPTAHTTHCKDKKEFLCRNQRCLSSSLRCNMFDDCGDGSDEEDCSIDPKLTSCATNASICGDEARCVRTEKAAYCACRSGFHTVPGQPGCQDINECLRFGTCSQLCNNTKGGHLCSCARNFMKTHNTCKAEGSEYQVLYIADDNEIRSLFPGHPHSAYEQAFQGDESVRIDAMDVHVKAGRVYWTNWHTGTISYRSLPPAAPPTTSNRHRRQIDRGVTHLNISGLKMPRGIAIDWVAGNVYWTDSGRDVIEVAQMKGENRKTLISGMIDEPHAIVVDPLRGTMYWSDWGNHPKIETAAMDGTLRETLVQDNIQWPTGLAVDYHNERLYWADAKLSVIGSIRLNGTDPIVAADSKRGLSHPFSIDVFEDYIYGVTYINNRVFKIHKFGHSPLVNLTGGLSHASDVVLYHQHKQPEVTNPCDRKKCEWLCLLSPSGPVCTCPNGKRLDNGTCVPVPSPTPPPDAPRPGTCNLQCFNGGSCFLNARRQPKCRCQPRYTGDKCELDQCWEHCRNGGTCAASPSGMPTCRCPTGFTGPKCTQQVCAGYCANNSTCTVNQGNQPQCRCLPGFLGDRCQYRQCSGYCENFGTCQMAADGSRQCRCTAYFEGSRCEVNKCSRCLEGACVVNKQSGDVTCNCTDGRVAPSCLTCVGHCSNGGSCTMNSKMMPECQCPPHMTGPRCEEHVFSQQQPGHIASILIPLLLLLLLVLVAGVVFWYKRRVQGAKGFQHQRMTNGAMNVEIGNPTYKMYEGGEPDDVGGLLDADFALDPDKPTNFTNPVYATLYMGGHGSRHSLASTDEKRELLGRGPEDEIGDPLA
# Chain of UniProt P27701 (P27701 whole entry): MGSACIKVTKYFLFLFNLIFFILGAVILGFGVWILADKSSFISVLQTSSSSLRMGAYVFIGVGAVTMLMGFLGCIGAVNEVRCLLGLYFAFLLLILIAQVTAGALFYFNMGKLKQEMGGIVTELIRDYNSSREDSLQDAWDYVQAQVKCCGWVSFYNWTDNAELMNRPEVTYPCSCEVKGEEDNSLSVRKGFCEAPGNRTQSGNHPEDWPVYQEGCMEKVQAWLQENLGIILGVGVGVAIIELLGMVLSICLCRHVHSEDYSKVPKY
# Chain of UniProt P09601 (P09601 whole entry): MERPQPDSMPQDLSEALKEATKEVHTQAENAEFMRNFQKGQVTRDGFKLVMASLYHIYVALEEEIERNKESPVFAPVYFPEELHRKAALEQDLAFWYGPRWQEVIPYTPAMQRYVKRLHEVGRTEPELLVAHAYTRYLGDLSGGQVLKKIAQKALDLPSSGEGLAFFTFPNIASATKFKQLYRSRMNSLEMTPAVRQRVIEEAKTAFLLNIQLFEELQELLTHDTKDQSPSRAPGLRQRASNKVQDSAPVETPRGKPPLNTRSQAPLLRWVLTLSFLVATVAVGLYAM
row,Target,lysine labeling ratio R10:1
1,UniProt P16144 (lysine site: K662),1.57 (active)
2,LDLR (lysine site: K603) (UniProt P01130),1.19 (active)
3,UniProt P22413 (lysine site: K448),0.527 (active)
4,TAGLN2 (lysine site: K154) (UniProt P37802),1.43 (active)
5,PCNA (lysine site: K254) (UniProt P12004),1.56 (active)
6,GPRC5A (lysine site: K16) (UniProt Q8NFJ5),6.52
7,UniProt Q9UHA4 (lysine site: K12),3.79
8,CD82 (lysine site: K114) (UniProt P27701),0.977 (active)
9,CCT3 (lysine site: K427) (UniProt P49368),0.772 (active)
10,UniProt P62829 (lysine site: K74),3.78
11,UniProt P14618 (lysine site: K270),1.75 (active)
12,TKT (lysine site: K204) (UniProt P29401),10.2
13,LRP1 (lysine site: K3910) (UniProt Q07954),1.43 (active)
14,UniProt Q9UHN6 (lysine site: K846),1.51 (active)
15,PA2G4 (lysine site: K238) (UniProt Q9UQ80),1.53 (active)
16,UniProt Q16790 (lysine site: K133),8.23
17,HMOX1 (lysine site: K39) (UniProt P09601),1.45 (active)
18,MYH9 (lysine site: K760) (UniProt P35579),3.31
